# Compound activity deposited in PubChem BioAssay by National Center for Advancing Translational Sciences (NCATS).
# ELG1 genotox: qHTS screen for small molecules that induce genotoxicity in human embryonic kidney (HEK293T) cells expressing luciferase-tagged ELG1. HEK293T ELG1-luciferase reporter, luminescence, 16 h. Potency, µM (series often up to 46 µM), inactives show at the highest dose activity change, positive = activation, usual class: activators. hit rate 1.3% among 330,000. AID 504466, 2011; also: % of control where 0% means no effect; nearly all actives have a fitted effect of over 60% in size
#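 Genotoxic stress is detected as increased luminescence from luciferase-tagged ELG1 in HEK293T cells, measured with ONE-Glo after a 16 hr treatment at 37 °C.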
# NPC1 promoter act: qHTS Assay for NPC1 Promoter Activators; Huh7 NPC1 promoter luciferase reporter, 24 h; Potency, µM (top dose mostly 9.22 µM), for inactives: at the highest dose activation, usual class: activators; hit rate 2.4% among 320,000; AID 485313, 2010; also: % of control where 0% means no effect; nearly all actives have a fitted effect of over 60% in size
#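 Huh7 reporter cells (NPC1 promoter driving luciferase) are dosed with compound for 24 h at 37 °C, 5% CO2; luciferase detection reagent is then added and luminescence measured after 10 min at ambient temperature.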
# SMN2 splice enh: qHTS Assay for Enhancers of SMN2 Splice Variant Expression; Potency, µM (titrated, usually from 46.1 µM), for inactives: top-dose activity change, positive = activation, hits mostly activators; AID 1458, 2008; HEK293 SMN2-luciferase splicing reporter, luminescence, 30-36 h; hit rate 2.8% among 210,000; also: % of control where 0% means no effect; nearly all actives have a fitted effect of over 55% in size
#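 qHTS luciferase splicing reporter: luminescence rises when SMN2 exon 7 is included in transfected HEK293 cells. Compound exposure lasted 30-36 h at 37C, with 4.5 mM final sodium butyrate as control, followed by a ONE-Glo read.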
# FLuc modulator: qHTS profiling assay for firefly luciferase inhibitor/activator using purifed enzyme and Km concentrations of substrates (counterscreen for miR-21 project); purified FLuc, Km substrates, luminescence inhibition; Potency, µM (top dose mostly 57.5 µM), for the others: at the highest dose activity change, negative = inhibition, actives largely listed as inhibitors; hit rate 6.9% among 360,000; AID 588342, 2011;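 also: plate controls were vehicle for no effect and reference inhibitor for full effect; nearly all actives have a fitted effect of over 55% in size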
# Target sequence (P08659 whole entry, looked up): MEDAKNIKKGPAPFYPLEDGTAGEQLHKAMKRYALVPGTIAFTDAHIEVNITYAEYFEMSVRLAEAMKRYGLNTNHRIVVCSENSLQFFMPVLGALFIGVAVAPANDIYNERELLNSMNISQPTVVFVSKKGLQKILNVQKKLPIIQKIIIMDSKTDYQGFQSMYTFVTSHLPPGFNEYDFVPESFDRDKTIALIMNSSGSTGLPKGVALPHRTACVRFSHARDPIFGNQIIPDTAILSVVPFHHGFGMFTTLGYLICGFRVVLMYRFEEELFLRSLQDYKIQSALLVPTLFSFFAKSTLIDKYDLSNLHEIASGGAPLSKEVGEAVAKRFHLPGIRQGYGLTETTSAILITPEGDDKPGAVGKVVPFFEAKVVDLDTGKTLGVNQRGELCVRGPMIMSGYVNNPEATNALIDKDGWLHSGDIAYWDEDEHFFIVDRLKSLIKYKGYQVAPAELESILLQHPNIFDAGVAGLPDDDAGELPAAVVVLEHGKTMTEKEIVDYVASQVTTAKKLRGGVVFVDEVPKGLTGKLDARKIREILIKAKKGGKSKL
#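 Biochemical qHTS of compounds, final roughly 60 µM downward over six points, against 10 nM purified firefly luciferase using Km concentrations of substrates (10 uM D-luciferin, 10 uM ATP) in Tris acetate pH 7.5 buffer; luminescence output.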
# ELG1 DNA repair: qHTS screen for small molecules that inhibit ELG1-dependent DNA repair in human embryonic kidney (HEK293T) cells expressing luciferase-tagged ELG1 | hit rate 2.3% among 330,000 | AID 504467, 2011 | HEK293T ELG1-luciferase reporter, luminescence, 16 h; DNA damage induced by 5-fluorouridine | Potency, µM (highest dose often 46.1 µM), without a hit: at the top dose activity change, negative = inhibition, usual class: inhibitors; also: % is scaled to controls: 0 for no effect and ±100 for the full control effect; nearly all actives have a fitted effect of over 55% in size
#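 5-Fluorouridine DNA damage + compound/DMSO, 2,000 cells/well, 16 h, 37 °C/5% CO2. ONE-Glo, 30 min RT, luminescence. Readout = decrease in reporter signal.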
# Rab9 promoter act: qHTS Assay for Rab9 Promoter Activators; Huh7 Rab9 promoter-luciferase reporter, luminescence, 24 h; hit rate 2.8% among 320,000; Potency, µM (highest dose often 9.22 µM), for the others: at the highest dose activation, negative = inhibition, hits mostly activators; AID 485297, 2010; also: % of control where 0% means no effect; nearly all actives have a fitted effect of over 60% in size
#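 Measured in stably transfected Huh7 cells bearing a Rab9 promoter–luciferase construct: 24 h compound treatment at 37 °C, followed by luminescence detection.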
# Active calls of the source: *; ? = inconclusive; / = no result shown; [ ] = remark or other dose. Hits are enriched below; roughly 9.2% of the tested compounds scored in any of these assays. Calls follow the shape of the dose curve; as a rule, active = well fitted curve in the direction sought with a large enough effect; inconclusive = small, poorly fitted or top-dose-only effect, or another doubt; inactive = no such curve, though single readings can be large; an effect the other way counts as inactive or inconclusive. Potency is read from the fitted curve at half-maximal effect.
SMILES,ELG1 genotox,NPC1 promoter act,SMN2 splice enh,FLuc modulator,ELG1 DNA repair,Rab9 promoter act
COC(=O)Cc1c(C)c2cc3c(c(C)c2oc1=O)OCN(CCc1ccccc1F)C3,/,/,-7%,-4%,/,/
COc1ccc(S(=O)(=O)N2CCOCC2)cc1NC(=O)c1cc(C)oc1C,0%,-4%,/,4%,2%,-1%
CC(=O)c1c(C)[nH]c(C(=O)Nc2ccc(Cl)cc2)c1C,0%,3.2µM*,/,9.5µM*,?,1.8µM*
Cc1cc(C)c(Cn2c3ccccc3c3cnn(CC(=O)NCCc4ccccc4)c(=O)c32)c(C)c1,/,/,1%,5%,/,/
COc1ccc(C(=O)Nc2ccccc2C(=O)Nc2ccc(C(=O)O)cc2)cc1,?,?,/,0.76µM*,?,?
Clc1cccc(Nc2ncnc3c2cnn3-c2ccccc2)c1,?,25%,2%,27µM*,-20%,17%
COc1ccc2[nH]c3c(c2c1)CCN1C(=O)C(CC(=O)NCCCN(C)C)C[C@H](C(=O)N2CCCCC2)[C@@]31C (stereo not given in full),8%,/,/,/,10%,/
COc1ccccc1/C=C/C(=O)N1CCc2cc(OC)c(OC)cc2C1C (stereo not given),-10%,-1%,/,-8%,-23%,-2%
Cc1oc(=O)c(NC(=O)c2ccc(Cl)cc2)cc1C(=O)c1ccccc1,7%,0%,-5%,-17%,?,2%
O=C(O)CCC(=O)Nc1cccc(C(=O)Nc2ccc(Br)cc2)c1,5%,-1%,17%,24µM*,?,7%
COc1ccc(C(C(=O)NC2CCCCC2)N(Cc2ccco2)C(=O)c2ccccn2)c(OC)c1 (stereo not given),-3%,4%,/,0%,-11%,9%
O=C(OCC(=O)c1ccccc1Cl)c1cnccn1,1%,-6%,-6%,?,5%,2%
Cn1c(SCc2ccccc2)nnc1-c1ccc2c(c1)OCO2,18µM*,?,22µM*,?,?,?
COC(=O)c1c(C)[nH]c(C(=O)/C=C/c2ccccc2F)c1C,4.6µM*,1.3µM*,/,0.3µM*,?,1µM*
O=C(N/N=C/c1ccc(-c2ccc(S(=O)(=O)Nc3ncccn3)cc2)o1)c1cc2ccccc2cc1O,-11%,0%,?,21µM*,-8%,1%
N#C/C(=C(/O)c1cccs1)c1nc2ccccc2[nH]1,-5%,?,/,?,-4%,?
COC(=O)c1ccccc1NC(=O)/C=C/c1ccco1,-5%,10%,15%,15µM*,?,28%
COc1ccc(CCN2C(=O)c3ccccc3NC2c2cc(Cl)c(O)c(OC)c2)cc1 (stereo not given),-6%,-34%,/,-19%,7.3µM*,-17%
CCOC(=O)c1c(C)[nH]c(N=Nc2ccccc2Cl)c1C,?,?,/,12µM*,?,?
COc1ccc(S(=O)(=O)Nc2ccccc2C(=O)Nc2nc(-c3ccc(F)cc3)cs2)cc1OC,-8%,-5%,-64%,?,15µM*,-6%
COc1ccc(Cn2ccc3nc(C)c(C(=O)N4CCN(c5ccc(OC)cc5)CC4)cc3c2=O)cc1,/,/,/,-5%,/,/
COc1cc(-c2cc(C(=O)NCc3ccco3)c3ccccc3n2)cc(OC)c1OC,-22%,-4%,/,-2%,13µM*,-1%
O=[N+]([O-])c1cc(CN2CCN(c3ccccc3)CC2)c(O)c2ncccc12,3%,-13%,-100%,3%,4.6µM*,-48%
C=CCn1c(SCC(=O)Nc2ccc(-c3nc4ccc(C)cc4s3)cc2)nnc1-c1ccncc1,?,?,7.1µM*,?,?,?
CC(C)(C)OC(=O)N1CCC(c2c(C(=O)N3CCN(c4ccccn4)CC3)cnn2-c2ccc(F)cc2)CC1,/,/,/,1%,/,/
SMILES,ELG1 genotox,NPC1 promoter act,SMN2 splice enh,FLuc modulator,ELG1 DNA repair,Rab9 promoter act
CCOc1ccc(N(CC(=O)Nc2cccc(N(C)S(C)(=O)=O)c2)S(=O)(=O)c2ccccc2)cc1,-11%,-3%,-27%,-2%,13µM*,-1%
Cc1ccc(CN(C(=O)COc2ccc(Br)cc2)c2ccccn2)o1,/,/,/,-20%,/,/
CCCCn1c(C23CC4CC(CC(C4)C2)C3)n[nH]c1=S,-7%,2%,/,3%,0%,5%
CCOC(=O)N1CCN(C(=O)CSCC(=O)Nc2nc(-c3cccs3)cs2)CC1,-2%,-1%,-34%,-16%,26µM*,3%
Cc1nn(-c2nc(-c3ccc(F)cc3)cc(C(F)(F)F)n2)c(C)c1Br,/,/,-19%,3%,/,/
CC(C)(C)C(=O)NCC(c1ccc2c(c1)OCO2)N1CCOCC1 (stereo not given),/,/,/,2%,/,/
COc1c(Cl)cc(C(=O)Nc2ccccc2C(=O)O)cc1Cl,2%,3%,-3%,17µM*,?,18%
CC(C)NC1(C(N)=O)CCN(Cc2ccccc2)CC1,/,/,-7%[9.22 µM],/,/,/
CC(C)(C)c1cc(NC(=O)CSc2nnc(NCc3ccccc3)s2)n(-c2ccccc2)n1,-12%,-1%,-35%,19µM*,23µM*,0%
COc1cccc(Cn2c(-c3nonc3NC(C)=O)nc3ccccc32)c1,/,/,-5%,0%,/,/
COC(=O)c1c(C)[nH]c(C(=O)OCC(=O)c2ccc(C)s2)c1C,13%,/,/,/,?,/
COc1ccccc1-c1noc(-c2ccccc2C(=O)NCc2ccco2)n1,-10%,-4%,-8%,19µM*,?,-4%
Cc1sc(NC(=O)CSc2nnc(CCNC(=O)c3cccs3)n2C)nc1-c1ccccc1,-6%,-3%,?,-1%,16µM*,0%
O=C(N/N=C/c1ccccc1C(=O)O)c1ccccc1Br,0%,0%,10%,?,0%,17%
Cc1onc2c(=O)n(-c3ccccc3)nc(-c3ccccc3)c12,0%,-1%,/,0%,-3%,-6%
O=C(N/N=C/c1ccc(N2CCOCC2)cc1)c1ccc(O)cc1,1%,12%,/,24µM*,?,15%
COc1ccc(/C=N/NC(=O)CSCC(=O)Nc2ccccc2)cc1OC,1%,0%,/,-23%,-20%,4%
Nc1ccc2nc(-c3ccc(O)cc3)sc2c1,/,/,1.4µM*,0.3µM*,/,/
N#CCCN1CCCc2cc(N=Nc3ccc(C(F)(F)F)cc3)ccc21,11%,?,/,13µM*,?,?
CCN(CC)c1ccc(O)c(C=Nc2ccc(C)c(C)c2)c1,?,26%,5%,3.4µM*,7%,?
Cc1nc2ccccc2n1CC(=O)NC(C)C1CC2CCC1C2 (stereo not given),-6%,-27%,-48%,1%,5.2µM*,-26%
